Data published in the supplement of paper PMC11732987, “Enantioselective OTUD7B fragment discovery through chemoproteomics screening and high-throughput optimisation” (Communications Chemistry, 2025).

Experiments:
Test in all cases: log2 ratio of Biotin-Ahx-Ub-VS probe labelling (fragment/DMSO); higher = less target engagement (more negative = stronger competition), active = hit call of the paper (q ≤ 0.05, log2 ratio ≤ -1)
Settings in all cases: compound concentration: 200 uM; treatment time: 3 h
USP34 = USP34 (UniProt Q70CQ2)
In short: (§1)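 Labelling with Biotin-Ahx-Ub-VS (0.5 µM final, 1 h) followed a 3 h triplicate treatment of HEK293T lysate (495 µg per sample, Tris/CHAPS/IGEPAL buffer with protease inhibitors) with fragment at 200 µM or vehicle. Labelled DUBs were NeutrAvidin-enriched, digested with LysC and trypsin, and run by diaPASEF LC-MS/MS. The values, average log2 fragment/vehicle ratios by unpaired t-test, come from global-median-normalised Spectronaut label-free quantities. Proteins with ≥2 unique peptides were used.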

USP36 = target: T1, USP36 (UniProt Q9P275)
T1 sequence (whole entry): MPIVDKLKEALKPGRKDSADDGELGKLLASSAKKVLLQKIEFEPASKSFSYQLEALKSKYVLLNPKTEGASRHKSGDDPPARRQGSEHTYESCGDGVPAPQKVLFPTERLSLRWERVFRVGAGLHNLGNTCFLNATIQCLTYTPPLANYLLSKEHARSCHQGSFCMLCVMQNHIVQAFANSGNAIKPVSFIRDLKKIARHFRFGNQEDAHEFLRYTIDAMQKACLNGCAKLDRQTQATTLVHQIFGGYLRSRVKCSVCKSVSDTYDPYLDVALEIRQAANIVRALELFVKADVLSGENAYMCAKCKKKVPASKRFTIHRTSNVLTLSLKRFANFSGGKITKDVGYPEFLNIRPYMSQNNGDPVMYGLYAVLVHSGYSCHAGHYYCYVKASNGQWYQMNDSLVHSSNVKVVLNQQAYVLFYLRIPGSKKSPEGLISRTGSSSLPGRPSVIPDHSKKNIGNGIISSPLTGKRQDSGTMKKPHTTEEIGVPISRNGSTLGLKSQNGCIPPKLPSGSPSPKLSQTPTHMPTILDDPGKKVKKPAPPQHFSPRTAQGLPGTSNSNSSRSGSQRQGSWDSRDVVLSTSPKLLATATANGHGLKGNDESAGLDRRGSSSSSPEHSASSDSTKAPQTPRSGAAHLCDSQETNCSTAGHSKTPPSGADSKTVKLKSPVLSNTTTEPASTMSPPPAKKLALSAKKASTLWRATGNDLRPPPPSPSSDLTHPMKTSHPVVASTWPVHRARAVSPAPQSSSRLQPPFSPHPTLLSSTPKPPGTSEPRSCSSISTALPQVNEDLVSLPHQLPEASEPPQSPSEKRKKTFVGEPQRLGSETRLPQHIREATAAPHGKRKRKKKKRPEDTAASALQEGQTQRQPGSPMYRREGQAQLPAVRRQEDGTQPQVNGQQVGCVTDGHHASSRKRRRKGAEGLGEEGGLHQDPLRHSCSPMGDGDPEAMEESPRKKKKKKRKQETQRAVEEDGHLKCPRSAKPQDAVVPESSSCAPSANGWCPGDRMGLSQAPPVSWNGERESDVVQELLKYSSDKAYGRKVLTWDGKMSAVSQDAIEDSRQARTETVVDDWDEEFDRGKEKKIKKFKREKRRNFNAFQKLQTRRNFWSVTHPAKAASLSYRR
In short: as §1

USP38 = target: T2, USP38 (UniProt Q8NB14)
T2 sequence (whole entry): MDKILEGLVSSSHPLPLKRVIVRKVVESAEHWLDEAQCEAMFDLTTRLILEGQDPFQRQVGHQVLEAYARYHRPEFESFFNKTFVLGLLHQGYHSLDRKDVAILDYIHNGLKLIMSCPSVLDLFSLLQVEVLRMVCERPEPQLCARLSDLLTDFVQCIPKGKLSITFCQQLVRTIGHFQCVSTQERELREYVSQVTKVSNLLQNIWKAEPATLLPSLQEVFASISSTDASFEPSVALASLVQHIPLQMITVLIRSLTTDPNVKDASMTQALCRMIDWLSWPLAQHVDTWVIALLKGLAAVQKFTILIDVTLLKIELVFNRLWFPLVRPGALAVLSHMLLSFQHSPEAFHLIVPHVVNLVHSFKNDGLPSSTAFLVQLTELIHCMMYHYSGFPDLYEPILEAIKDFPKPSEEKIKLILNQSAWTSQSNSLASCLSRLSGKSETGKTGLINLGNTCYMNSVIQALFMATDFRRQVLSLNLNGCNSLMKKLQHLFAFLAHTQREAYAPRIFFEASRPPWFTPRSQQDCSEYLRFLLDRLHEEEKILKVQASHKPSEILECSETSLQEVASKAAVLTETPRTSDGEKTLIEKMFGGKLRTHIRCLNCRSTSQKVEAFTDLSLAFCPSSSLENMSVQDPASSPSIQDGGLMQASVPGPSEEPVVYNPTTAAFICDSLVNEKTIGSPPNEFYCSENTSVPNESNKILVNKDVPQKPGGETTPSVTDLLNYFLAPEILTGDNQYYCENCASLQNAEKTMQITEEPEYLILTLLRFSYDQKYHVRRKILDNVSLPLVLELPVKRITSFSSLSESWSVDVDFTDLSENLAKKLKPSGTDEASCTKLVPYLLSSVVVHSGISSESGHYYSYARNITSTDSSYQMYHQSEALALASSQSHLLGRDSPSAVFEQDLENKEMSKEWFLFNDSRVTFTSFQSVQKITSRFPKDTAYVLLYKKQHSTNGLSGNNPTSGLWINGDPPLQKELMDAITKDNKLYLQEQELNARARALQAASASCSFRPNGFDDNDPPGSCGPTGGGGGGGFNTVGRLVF
In short: as §1

USP39 = target: T3, USP39 (UniProt Q53GS9)
T3 sequence (whole entry): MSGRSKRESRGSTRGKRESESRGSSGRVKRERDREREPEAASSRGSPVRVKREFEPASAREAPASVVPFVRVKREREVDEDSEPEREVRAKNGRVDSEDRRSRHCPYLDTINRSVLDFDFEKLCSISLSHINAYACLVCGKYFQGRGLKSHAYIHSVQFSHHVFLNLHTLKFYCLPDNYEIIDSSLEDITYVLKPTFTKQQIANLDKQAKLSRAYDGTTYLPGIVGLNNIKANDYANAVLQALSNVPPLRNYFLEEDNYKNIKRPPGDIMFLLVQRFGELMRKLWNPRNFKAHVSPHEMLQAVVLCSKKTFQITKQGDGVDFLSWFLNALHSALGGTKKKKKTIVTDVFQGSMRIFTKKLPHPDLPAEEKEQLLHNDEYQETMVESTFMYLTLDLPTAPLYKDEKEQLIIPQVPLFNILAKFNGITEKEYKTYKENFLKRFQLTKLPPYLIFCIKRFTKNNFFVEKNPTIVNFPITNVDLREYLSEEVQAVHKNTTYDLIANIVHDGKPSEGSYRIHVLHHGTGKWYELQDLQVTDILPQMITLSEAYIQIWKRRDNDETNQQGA
In short: as §1

USP4 = target: T4, USP4 (UniProt Q13107)
T4 sequence (whole entry): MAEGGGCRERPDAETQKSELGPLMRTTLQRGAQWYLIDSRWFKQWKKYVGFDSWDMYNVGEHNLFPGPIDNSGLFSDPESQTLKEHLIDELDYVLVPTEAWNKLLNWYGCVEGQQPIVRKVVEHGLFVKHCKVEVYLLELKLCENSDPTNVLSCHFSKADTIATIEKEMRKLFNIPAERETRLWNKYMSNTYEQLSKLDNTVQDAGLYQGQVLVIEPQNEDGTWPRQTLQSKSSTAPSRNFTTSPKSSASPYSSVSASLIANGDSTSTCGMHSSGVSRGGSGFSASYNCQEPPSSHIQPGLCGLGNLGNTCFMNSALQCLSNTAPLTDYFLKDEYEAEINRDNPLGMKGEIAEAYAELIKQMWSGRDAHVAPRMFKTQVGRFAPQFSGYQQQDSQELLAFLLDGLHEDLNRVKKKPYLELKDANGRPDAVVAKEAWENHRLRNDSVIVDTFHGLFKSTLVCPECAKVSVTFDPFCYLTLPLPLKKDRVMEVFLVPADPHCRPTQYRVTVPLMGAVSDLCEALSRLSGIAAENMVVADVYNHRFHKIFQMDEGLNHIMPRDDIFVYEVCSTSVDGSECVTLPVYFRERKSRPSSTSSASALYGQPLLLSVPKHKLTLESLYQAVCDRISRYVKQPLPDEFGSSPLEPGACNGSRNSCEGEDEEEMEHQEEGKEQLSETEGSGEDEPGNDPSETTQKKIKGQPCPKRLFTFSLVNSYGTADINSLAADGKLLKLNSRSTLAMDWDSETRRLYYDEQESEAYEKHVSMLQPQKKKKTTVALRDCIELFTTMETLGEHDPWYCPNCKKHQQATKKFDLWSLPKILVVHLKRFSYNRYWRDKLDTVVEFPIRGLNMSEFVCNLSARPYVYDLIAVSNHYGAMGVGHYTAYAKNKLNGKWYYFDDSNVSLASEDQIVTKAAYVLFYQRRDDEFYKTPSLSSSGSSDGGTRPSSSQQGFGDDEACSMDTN
In short: as §1

Measured: log2 ratio of Biotin-Ahx-Ub-VS probe labelling

Chain of USP34 (Q70CQ2 whole entry, the tested form may be a part): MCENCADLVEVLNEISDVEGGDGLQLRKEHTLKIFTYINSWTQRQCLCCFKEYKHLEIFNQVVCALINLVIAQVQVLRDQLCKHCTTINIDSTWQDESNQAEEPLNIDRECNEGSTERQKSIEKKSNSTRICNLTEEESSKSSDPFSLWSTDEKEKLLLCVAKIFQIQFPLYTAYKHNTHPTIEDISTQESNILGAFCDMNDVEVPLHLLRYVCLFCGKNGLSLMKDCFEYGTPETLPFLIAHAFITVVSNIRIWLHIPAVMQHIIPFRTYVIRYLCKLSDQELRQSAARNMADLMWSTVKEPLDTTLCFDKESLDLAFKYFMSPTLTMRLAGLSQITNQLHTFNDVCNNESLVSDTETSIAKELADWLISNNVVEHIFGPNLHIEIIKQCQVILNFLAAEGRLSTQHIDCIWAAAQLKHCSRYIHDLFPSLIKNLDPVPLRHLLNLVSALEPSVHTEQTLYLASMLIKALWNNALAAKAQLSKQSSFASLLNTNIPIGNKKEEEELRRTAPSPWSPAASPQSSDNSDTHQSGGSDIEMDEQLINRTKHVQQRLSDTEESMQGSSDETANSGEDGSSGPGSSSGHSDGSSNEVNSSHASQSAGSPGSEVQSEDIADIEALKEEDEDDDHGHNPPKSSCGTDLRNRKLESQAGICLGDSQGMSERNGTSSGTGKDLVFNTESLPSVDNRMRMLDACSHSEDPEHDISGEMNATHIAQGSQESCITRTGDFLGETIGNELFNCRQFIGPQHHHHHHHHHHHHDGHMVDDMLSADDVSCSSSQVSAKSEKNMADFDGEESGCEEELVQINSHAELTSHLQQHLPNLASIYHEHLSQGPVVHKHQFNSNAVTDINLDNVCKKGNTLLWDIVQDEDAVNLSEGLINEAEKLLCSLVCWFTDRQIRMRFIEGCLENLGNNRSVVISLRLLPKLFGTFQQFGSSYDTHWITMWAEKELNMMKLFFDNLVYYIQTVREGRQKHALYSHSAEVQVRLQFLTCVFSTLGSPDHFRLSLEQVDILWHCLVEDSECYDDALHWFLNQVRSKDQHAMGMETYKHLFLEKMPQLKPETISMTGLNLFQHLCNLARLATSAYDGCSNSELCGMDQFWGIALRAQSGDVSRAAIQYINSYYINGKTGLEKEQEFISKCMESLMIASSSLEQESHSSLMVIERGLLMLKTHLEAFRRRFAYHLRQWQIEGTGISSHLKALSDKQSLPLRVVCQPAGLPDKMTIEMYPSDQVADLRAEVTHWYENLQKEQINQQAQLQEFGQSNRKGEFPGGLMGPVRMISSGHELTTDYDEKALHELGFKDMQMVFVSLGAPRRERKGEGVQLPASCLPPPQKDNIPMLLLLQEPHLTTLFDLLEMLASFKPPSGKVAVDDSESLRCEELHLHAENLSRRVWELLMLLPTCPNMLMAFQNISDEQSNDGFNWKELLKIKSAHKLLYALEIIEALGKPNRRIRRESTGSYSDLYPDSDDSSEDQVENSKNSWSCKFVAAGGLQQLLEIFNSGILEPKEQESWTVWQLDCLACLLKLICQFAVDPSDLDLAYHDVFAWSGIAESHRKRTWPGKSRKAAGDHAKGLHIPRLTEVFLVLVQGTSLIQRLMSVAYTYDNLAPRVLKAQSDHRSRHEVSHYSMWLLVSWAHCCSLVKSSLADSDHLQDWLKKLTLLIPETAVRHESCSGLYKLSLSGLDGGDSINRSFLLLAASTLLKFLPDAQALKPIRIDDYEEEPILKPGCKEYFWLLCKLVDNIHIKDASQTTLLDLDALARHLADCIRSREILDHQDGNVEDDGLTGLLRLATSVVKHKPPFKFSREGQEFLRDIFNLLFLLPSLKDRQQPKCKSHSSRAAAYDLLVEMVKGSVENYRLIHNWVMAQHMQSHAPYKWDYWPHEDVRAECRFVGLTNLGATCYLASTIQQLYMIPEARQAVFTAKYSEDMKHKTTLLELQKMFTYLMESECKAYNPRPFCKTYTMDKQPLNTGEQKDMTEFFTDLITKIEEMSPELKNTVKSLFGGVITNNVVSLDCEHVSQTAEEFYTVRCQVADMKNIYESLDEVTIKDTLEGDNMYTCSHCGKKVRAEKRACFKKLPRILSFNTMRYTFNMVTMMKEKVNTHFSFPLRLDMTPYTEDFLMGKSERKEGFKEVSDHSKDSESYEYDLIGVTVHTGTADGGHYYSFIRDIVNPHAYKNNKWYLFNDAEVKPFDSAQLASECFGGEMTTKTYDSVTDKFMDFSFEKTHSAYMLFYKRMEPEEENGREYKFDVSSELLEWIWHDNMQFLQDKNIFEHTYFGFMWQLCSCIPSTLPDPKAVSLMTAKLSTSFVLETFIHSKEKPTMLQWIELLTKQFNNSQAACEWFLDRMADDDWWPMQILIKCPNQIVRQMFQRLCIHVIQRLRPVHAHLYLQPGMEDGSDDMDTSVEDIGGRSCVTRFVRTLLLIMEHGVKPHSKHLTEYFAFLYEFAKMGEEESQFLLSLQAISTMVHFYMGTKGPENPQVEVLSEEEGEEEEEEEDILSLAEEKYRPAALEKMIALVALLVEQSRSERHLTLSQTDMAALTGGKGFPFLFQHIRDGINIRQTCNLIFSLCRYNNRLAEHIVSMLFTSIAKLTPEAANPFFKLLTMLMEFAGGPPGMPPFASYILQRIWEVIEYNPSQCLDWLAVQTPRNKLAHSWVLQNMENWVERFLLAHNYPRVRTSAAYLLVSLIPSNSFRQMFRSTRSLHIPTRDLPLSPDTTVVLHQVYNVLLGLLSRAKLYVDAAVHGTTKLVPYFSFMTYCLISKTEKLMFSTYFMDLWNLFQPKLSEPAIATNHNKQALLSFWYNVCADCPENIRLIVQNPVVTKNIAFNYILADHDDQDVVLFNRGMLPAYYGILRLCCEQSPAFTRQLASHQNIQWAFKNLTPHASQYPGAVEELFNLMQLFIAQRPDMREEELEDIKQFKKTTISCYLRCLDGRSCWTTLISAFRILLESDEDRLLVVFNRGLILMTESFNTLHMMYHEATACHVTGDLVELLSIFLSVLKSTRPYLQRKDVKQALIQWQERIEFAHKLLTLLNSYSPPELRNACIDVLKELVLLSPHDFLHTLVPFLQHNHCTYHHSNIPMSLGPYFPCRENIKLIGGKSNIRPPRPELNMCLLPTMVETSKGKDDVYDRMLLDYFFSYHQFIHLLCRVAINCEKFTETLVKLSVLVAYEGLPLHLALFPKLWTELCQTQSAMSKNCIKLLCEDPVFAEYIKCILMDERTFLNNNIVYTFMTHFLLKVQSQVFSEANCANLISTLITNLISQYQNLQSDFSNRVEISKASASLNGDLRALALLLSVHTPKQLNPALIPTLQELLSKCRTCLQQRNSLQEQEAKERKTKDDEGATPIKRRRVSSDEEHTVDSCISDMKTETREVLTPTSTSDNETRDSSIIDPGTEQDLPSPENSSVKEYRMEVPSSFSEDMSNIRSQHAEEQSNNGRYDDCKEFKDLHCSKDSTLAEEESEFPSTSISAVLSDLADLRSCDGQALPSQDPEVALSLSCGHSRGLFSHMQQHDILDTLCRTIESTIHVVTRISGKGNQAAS

Cl.O=C(CCl)N1CCC(Cc2nccs2)C1 (stereo not given)
inactive: USP34 0.132 | USP36 -0.0197 | USP38 0.0569 | USP39 0.0712 | USP4 -0.165
